# Results taken from PubChem BioAssay.
# The source made the active and inactive calls.
# Test system: XIP peptide (Xip251-270) binding
# Test: small-molecule binders of XIP peptide, primary screen, biochemical, small-molecule microarray, fluorescence 635/667 nm, 0.1 µg/mL protein (AID 1182)
# Details: fluorescent protein binding, 635 nm, higher = more signal, called active from +8 up or from −8 down
row,Structure (SMILES),composite z-score
1,COC(=O)NCC=Cc1nc(CCCO)co1,-0.755 (inactive)
2,CC(C)=NOC[C@@H](C)[C@H](OCc1ccccc1)C(C)C,-0.0088 (inactive)
3,CO[C@H]1COC(=O)CC=C[C@@H](C)[C@H](NS(=O)(=O)c2ccc(C)cc2)COC(=O)CCC[C@@H]1C,0.0922 (inactive)
4,COc1ccc(O[C@H]2C=C[C@@H](c3ccccc3)O[C@@H]2COC(=O)CCC(C)=NO[C@@H]2O[C@H](COC(C)=O)[C@@H](OC(C)=O)[C@H](OC(C)=O)[C@H]2OC(C)=O)cc1,0.427 (inactive)
5,CCOC(=O)CCN1C(=O)[C@H]2[C@H]3[C@H](O)[C@H](O)CC(=NOCc4ccccc4)[C@H]3CC[C@H]2C1=O,-0.207 (inactive)
6,COCOc1ccc(Br)cc1C(=O)[C@@H]1O[C@H]1c1cccc(OC)c1,-0.0455 (inactive)
7,CC(C)CON=C1C[C@@H](O)[C@@H](O)[C@@H]2[C@@H]3C(=O)N(C4CCCCC4)C(=O)[C@@H]3CC[C@@H]12,0.376 (inactive)
8,CO[C@H]1COC(=O)CC=C[C@@H](C)[C@H](OC)COC(=O)[C@@H]2CCCN2C(=O)CC=C[C@@H]1C,0.832 (inactive)
9,CCOC(=O)[C@H](Cc1ccccc1)NC(=O)CCC1CC(OC(=O)NCc2ccc3c(c2)OCO3)CC2(CCCC(COC(=O)NCCc3ccccc3OC)O2)O1 (stereo not given in full),0.581 (inactive)

# Test system: XIP peptide (Xip251-270)
# Test: small-molecule binders of XIP peptide, primary screen, biochemical, small-molecule microarray, fluorescence 635/667 nm, 0.5 µg/mL protein (AID 1183)
# Details: small-molecule microarray binding, fluorescence 635 nm; higher = more signal
row,Structure (SMILES),composite z-score
1,COC(=O)CC=C[C@@H](C)[C@@H](C=NO[C@@H](C)c1cc(-c2c(C)cc(C)cc2C)no1)NS(=O)(=O)c1ccc(C)cc1,-0.91
2,CON=CC[C@@H]1C=C[C@H](OC(C)=O)[C@@H](COC(C)=O)O1,0.763
3,COC(=O)CC=C[C@@H](C)[C@@H](C=NO[C@@H]1O[C@H](COC(C)=O)[C@@H](OC(C)=O)[C@H](OC(C)=O)[C@H]1OC(C)=O)NS(=O)(=O)c1ccc(C)cc1,0.203
4,CCOC(=O)[C@H](CC(C)C)NC(=O)CCC1CC(OC(=O)NCc2ccc3c(c2)OCO3)CC2(CCCC(COC(=O)NCC(c3ccccc3)c3ccccc3)O2)O1 (stereo not given in full),-0.0305
5,Cc1ccc(S(=O)(=O)N[C@@H]2COC(=O)[C@@H](C)COC(=O)CC=C[C@H]2C)cc1,0.038
6,CC(C)(C)N1C(=O)[C@H]2[C@H]3[C@H](O)[C@H](O)CC(=NO[C@@H]4O[C@H](CO)[C@@H](O)[C@H](O)[C@H]4O)[C@H]3CC[C@H]2C1=O,0.271
7,O=C1C[C@@H](O)[C@@H](O)[C@@H]2[C@@H]3C(=O)N(Cc4ccccc4)C(=O)[C@@H]3CC[C@@H]12,0.5
8,CC(C)=CCCC(C)=CCON=C1C[C@@H](O)[C@@H](O)[C@@H]2[C@@H]3C(=O)N(c4cccc(Oc5ccccc5)c4)C(=O)[C@@H]3CC[C@@H]12,0.352
9,CO[C@H]1COC(=O)[C@@H](C)COC(=O)[C@H](COCc2ccccc2)NC(=O)CC=C[C@H]1C,-0.474
10,C[n+]1ccc(-c2ccc(CO)cc2)cc1,-0.227
11,CCCNC(=O)OC[C@H]1O[C@H](CCON=C(C)CCC(=O)OC[C@H]2O[C@H](c3ccccc3)C=C[C@@H]2Oc2ccc(OC)cc2)C=C[C@@H]1Oc1ccc(OC)cc1,-0.138
12,COC(=O)[C@H](C)NC(=O)CCC1CC(OC(=O)NCc2ccc3c(c2)OCO3)CC2(CCCC(COC(=O)NCC(c3ccccc3)c3ccccc3)O2)O1 (stereo not given in full),0.699
13,COC(=O)[C@H](C)NC(=O)CCC1CC(OC(=O)NCc2cccc3ccccc23)CC2(CCCC(COC(=O)NCC(c3ccccc3)c3ccccc3)O2)O1 (stereo not given in full),0.583
14,O=C1OCCC=C1C(O)CCc1ccccc1 (stereo not given),0.716
15,COC(=O)[C@H](C)NC(=O)CCC1CC(OC(=O)NCc2ccc3c(c2)OCO3)CC2(CCCC(COC(=O)NCc3cccc(C(F)(F)F)c3)O2)O1 (stereo not given in full),0.717
16,CO[C@H]1COC(=O)[C@H](C)NC(=O)CC=C[C@@H](C)[C@H](OC)COC(=O)[C@@H](OCc2ccccc2)C=C[C@@H]1C,-0.54
17,C#CCCCON=C1C[C@@H](O)[C@@H](O)[C@@H]2[C@@H]3C(=O)N(c4ccc(F)cc4F)C(=O)[C@@H]3CC[C@H]12,0.683
18,CCC=CCCC(OC(=O)c1ccc(Br)cc1)C1=CCCCC1=O (stereo not given),0.49

row,Structure (SMILES),composite z-score
1,C[C@@H](c1ccccc1)N1C(=O)[C@H]2[C@H]3[C@H](O)[C@H](O)CC(=O)[C@H]3CC[C@H]2C1=O,0.251
2,CCOC(=O)[C@H](CC(C)C)NC(=O)CCC1CC(OC(=O)NCc2cccc3ccccc23)CC2(CCCC(COC(=O)NCCc3ccc(Cl)cc3)O2)O1 (stereo not given in full),0.111
3,C#CCCCON=C1C[C@@H](O)[C@@H](O)[C@@H]2[C@@H]3C(=O)N(C(C)(C)C)C(=O)[C@@H]3CC[C@@H]12,0.109
4,CC(C)CON=C1C[C@@H](O)[C@@H](O)[C@@H]2[C@@H]3C(=O)N(Cc4ccc5c(c4)OCO5)C(=O)[C@@H]3CC[C@H]12,0.202
5,Cc1ccc(S(=O)(=O)N[C@H]2COC(=O)CC=C[C@@H](C)COC(=O)CC=C[C@@H]2C)cc1,0.921
6,Cc1cc2c(nc1C)CCCCN2CC(C)ON=C[C@@H](C)[C@H](OCc1ccccc1)C(C)C (stereo not given in full),-0.0948
7,C[C@@H]1CC[C@H]2C(=O)O[C@@H](COc3ccc(C(C)(C)C)cc3)CN2[C@@H]1c1ccc(Br)cc1,0.0087
8,CCOC(=O)[C@H](CC(C)C)NC(=O)CCC1CC(OC(=O)NCc2cccc3ccccc23)CC2(CCCC(COC(=O)NCc3ccncc3)O2)O1 (stereo not given in full),0.53
9,C#CCCCON=C1C[C@@H](O)[C@@H](O)[C@@H]2[C@@H]3C(=O)N(Cc4ccccc4)C(=O)[C@@H]3CC[C@@H]12,-0.148
10,COC(=O)NCC=Cc1nc(CCCO)co1,0.432
11,CC(C)=NOC[C@@H](C)[C@H](OCc1ccccc1)C(C)C,0.177
12,CO[C@H]1COC(=O)CC=C[C@@H](C)[C@H](NS(=O)(=O)c2ccc(C)cc2)COC(=O)CCC[C@@H]1C,0.231
13,COc1ccc(O[C@H]2C=C[C@@H](c3ccccc3)O[C@@H]2COC(=O)CCC(C)=NO[C@@H]2O[C@H](COC(C)=O)[C@@H](OC(C)=O)[C@H](OC(C)=O)[C@H]2OC(C)=O)cc1,0.495
14,CCOC(=O)CCN1C(=O)[C@H]2[C@H]3[C@H](O)[C@H](O)CC(=NOCc4ccccc4)[C@H]3CC[C@H]2C1=O,-0.0274
15,COCOc1ccc(Br)cc1C(=O)[C@@H]1O[C@H]1c1cccc(OC)c1,0.106
16,CC(C)CON=C1C[C@@H](O)[C@@H](O)[C@@H]2[C@@H]3C(=O)N(C4CCCCC4)C(=O)[C@@H]3CC[C@@H]12,0.0112
17,CO[C@H]1COC(=O)CC=C[C@@H](C)[C@H](OC)COC(=O)[C@@H]2CCCN2C(=O)CC=C[C@@H]1C,0.678
18,CCOC(=O)[C@H](Cc1ccccc1)NC(=O)CCC1CC(OC(=O)NCc2ccc3c(c2)OCO3)CC2(CCCC(COC(=O)NCCc3ccccc3OC)O2)O1 (stereo not given in full),0.798
